Test results: PubChem BioAssay AID624330 (Southern Research Specialized Biocontainment Screening …, 2012)
The campaign covered roughly 340,000 compounds. About 2,100 (0.62%) were called active. Not all results are given here. Potency and affinity values are given separately. A number with no mark means an inactive call.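 Rule for the calls: active = first-screen hits whose inhibition reached a set limit at any dose in the follow-up dose series; inconclusive = inhibition above the set first-screen limit but never retested; inactive = the rest.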

What follows are molecules tested against Rac GTPase-activating protein 1 (Homo sapiens) (UniProt Q9H0H5) (assay: MgcRacGAP GTPase-activating activity inhibitors, confirmation, biochemical, ADP Hunter fluorescence, primary and confirmatory (AID 624330;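 note: fluorescence reports GDP produced by GAP-driven GTP hydrolysis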)). Conditions: MgcRacGAP-stimulated Rac1 GTP hydrolysis, at 30 µM, active compounds read high, GST-tagged Rac1 F28L mutant substrate.
Sequence of Rac GTPase-activating protein 1 (Homo sapiens) (Q9H0H5 whole entry, looked up): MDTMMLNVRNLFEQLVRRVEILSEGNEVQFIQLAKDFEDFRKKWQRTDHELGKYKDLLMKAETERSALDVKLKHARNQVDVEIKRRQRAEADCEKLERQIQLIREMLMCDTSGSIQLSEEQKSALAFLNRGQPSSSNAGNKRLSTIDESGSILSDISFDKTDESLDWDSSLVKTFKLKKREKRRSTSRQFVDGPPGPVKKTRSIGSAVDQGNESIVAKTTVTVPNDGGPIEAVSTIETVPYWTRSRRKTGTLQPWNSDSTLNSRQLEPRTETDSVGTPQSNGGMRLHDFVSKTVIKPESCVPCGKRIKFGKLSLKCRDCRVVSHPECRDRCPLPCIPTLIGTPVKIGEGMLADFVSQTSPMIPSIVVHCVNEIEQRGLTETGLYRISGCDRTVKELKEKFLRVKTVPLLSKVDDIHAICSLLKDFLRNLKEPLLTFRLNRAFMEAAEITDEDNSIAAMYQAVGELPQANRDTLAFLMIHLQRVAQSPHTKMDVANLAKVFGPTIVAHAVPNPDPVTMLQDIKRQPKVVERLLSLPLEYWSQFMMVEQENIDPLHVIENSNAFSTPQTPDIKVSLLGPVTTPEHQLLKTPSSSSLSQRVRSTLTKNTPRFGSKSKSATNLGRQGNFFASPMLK
`COc1ccc(OC(=O)c2ccc(OC)c(S(=O)(=O)N3CCOCC3)c2)cc1` showed an inhibition of 22.8%. `O=C(Oc1ccc(OC(=O)c2ccncc2)cc1)c1ccncc1` was tested, and the inhibition was 5.17%. `O=C(Nc1ccc2c(c1)OCCO2)c1ccc(Br)c(S(=O)(=O)N2CCOCC2)c1` was tested, and the inhibition was -4.87%. For `COc1ccc(C(=O)Oc2ccc3c(c2)OCO3)cc1OC`, the inhibition was 7.69%. Work on `COc1ccc(CCN2C(=O)c3ccccc3NC2c2cc(Cl)c(O)c(OC)c2)cc1` (stereo not drawn) yielded an inhibition of 7.25%. Molecule `COC(=O)c1c(NC(=O)CC2SC(N)=NC2=O)sc(C)c1C` (stereo not drawn) has an inhibition of -4.36%. `Nc1cc2c(cc1Cl)N(Cc1ccccc1)C(=O)CO2` showed an inhibition of 4.01%. For `Cc1cc2c(NCC(C)O)ncnc2s1` (stereo not drawn), the inhibition was 8.37%. Molecule `CSCC(=O)N1CCCC(N2CCN(c3ccc(F)cc3)CC2)C1` (stereo not drawn) has an inhibition of 15.7%. `Cc1ccccc1OCC(=O)Nc1ccc(N2CCN(C(=O)c3ccco3)CC2)cc1` was tested, and the inhibition was 10.3%. `COc1ccc(CCNC(=O)COC(=O)c2cc(OC)c(OC)cc2OC)cc1OC` was tested, and the inhibition was 7.3%. `C=CCc1cc(Cl)ccc1OCCCn1ccnc1` showed an inhibition of 19.6%. Work on `C=CCc1cc(Cl)ccc1OCCOCCN(C)C` yielded an inhibition of 22%. Molecule `C=CCc1cc(Cl)ccc1OCCCNC(C)C` has an inhibition of 23.5%. With `C=CCc1ccccc1OCCn1ccnc1` the inhibition was 9.27%. With `C=CCOc1ccc(Cl)cc1CNCCCN1CCOCC1` the inhibition was 1.5%. In the case of `C=CCc1cc(C)ccc1OCCOCCn1ccnc1`, the inhibition is reported as 15.9%. For `C=CCc1cc(C)ccc1OCCn1ccnc1`, the inhibition was 17.7%. In the case of `C=CCc1cc(Cl)ccc1OCCNCCOC`, the inhibition is reported as 10.8%. `COc1ccc(NC(=O)N2CCN(S(=O)(=O)c3ccc(F)cc3)CC2)c(OC)c1` showed an inhibition of 7.35%. In the case of `CCCCCCCNC(=O)C1(CC2CC(c3ccc(Cl)cc3)=NO2)CCN(C(=O)CCCCCBr)CC1` (stereo not drawn), the inhibition is reported as 3.79%. Work on `COc1ccc2cc(CN(CC3COCCO3)S(=O)(=O)c3ccccc3)c(=O)[nH]c2c1` (stereo not drawn) yielded an inhibition of -14.3%. With `Cc1onc(-c2ccccc2)c1C(=O)N/N=C/c1ccco1` the inhibition was 4.91%. Molecule `N#Cc1ccc(NC(=O)Cn2c3[n+](c4ccc(C(F)(F)F)cc42)CCCCC3)cc1` has an inhibition of -1.69%. `CNc1nc(-c2ccc3c(c2)CCN3C(=O)c2ccccc2C)cs1` was tested, and the inhibition was 10.3%. `COc1ccc(-c2cc(C(=O)Nc3cccnc3Cl)no2)cc1` was tested, and the inhibition was 9.21%. `C=CCn1ccc2c([N+](=O)[O-])cccc2c1=O` was tested, and the inhibition was 8.97%. In the case of `COCCNC(=O)c1ccccc1NC(=O)c1ccccc1N(C)S(=O)(=O)c1ccc(C)cc1`, the inhibition is reported as 3.63%. `CC1CCCN(C(=O)c2cc(S(=O)(=O)N3CCCCC3)c[nH]2)C1` (stereo not drawn) was tested, and the inhibition was -0.16%. In the case of `CCCc1nc(NCc2ccccc2)c(C#N)c2c1CCCC2`, the inhibition is reported as 8.86%. `Cc1c(NC(=O)c2ccc(S(=O)(=O)N3CC(C)OC(C)C3)cc2)c(=O)n(-c2ccccc2)n1C` (stereo not drawn) was tested, and the inhibition was 4.26%. `COc1ccc(C(=O)CCC(=O)Nc2cccc(Cl)c2)cc1` gave an inhibition of 4.1%. `COc1ccc(NC(=O)CCC(=O)c2ccc(C(C)C)cc2)cc1` was tested, and the inhibition was 12.2%. In the case of `CCOc1ccccc1N1CCN(CC(=O)Nc2ccnn2C2CCCC2)CC1`, the inhibition is reported as 5.05%. For `CN(C(=O)CSc1nc2scc(-c3ccccc3)c2c(=O)[nH]1)c1ccccc1`, the inhibition was 6.96%. For `O=C1c2ccccc2CN2C(=O)c3ccccc3CN12`, the inhibition was 3.55%. Work on `COc1ccccc1/C=C/CN1CCN(Cc2ccc(C)o2)C(CCO)C1` (stereo not drawn) yielded an inhibition of 11%. Work on `Cc1ccc(CN2CCN(C/C=C/c3ccc(F)cc3)CC2CCO)o1` (stereo not drawn) yielded an inhibition of 7.9%. `COc1ccc(/C=C/CN2CCN(CC(C)C)C(CCO)C2)cc1` (stereo not drawn) gave an inhibition of 5.86%. With `CC(C)CCN1CCN(C/C=C/c2ccco2)CC1CCO` (stereo not drawn) the inhibition was 14.2%. With `CC(C)(C)c1ccc(OC(=O)c2ccc3snnc3c2)cc1` the inhibition was 4.25%. With `CC(=O)N/C(=C\c1ccccc1)C(=O)OCC(=O)NC(=O)c1ccccc1` the inhibition was 5.8%. `CC(OC(=O)C1CC(=O)N(Cc2ccco2)C1)C(=O)Nc1cccc(C#N)c1` (stereo not drawn) was tested, and the inhibition was 6.14%. In the case of `O=C(CN(C(=O)c1csnn1)c1ccc(F)cc1)NCCc1ccccc1`, the inhibition is reported as 7.07%. `COc1ccc(C(O)Cc2nccn2C)cc1` (stereo not drawn) gave an inhibition of 2.89%. In the case of `Cc1cccc(-n2cnc(C(=O)O)c2)n1`, the inhibition is reported as 4.99%. With `CC(=O)Nc1ccc(NC(=O)c2ccnn2C)cc1` the inhibition was 3.95%. `Cn1nccc1C(=O)Nc1ccc(Cl)cc1` gave an inhibition of -1.74%. With `C=CCN(C(=O)c1csnn1)C(C(=O)NC1CCCC1)c1ccc(F)cc1` (stereo not drawn) the inhibition was 5.68%. For `COC(=O)C[C@@H]1C[C@H]2c3cc(N(C)C)ccc3O[C@H]2[C@H](CO)O1`, the inhibition was 18.6%. `COc1ccccc1CNC(=O)C[C@@H]1C[C@H]2c3cc(NC(=O)c4ccc5c(c4)OCO5)ccc3O[C@H]2[C@@H](CO)O1` was tested, and the inhibition was 13.4%. `O=C1CN(S(=O)(=O)c2cccc(Cl)c2Cl)c2ccccc2N1` was tested, and the inhibition was 4.66%. In the case of `COc1cc([N+](=O)[O-])ccc1NC(=O)CCN1C(=O)C2C3CCC(C3)C2C1=O` (stereo not drawn), the inhibition is reported as 6.61%. With `O=C(CNC(=O)c1ccco1)Nc1ccc(N2CCCCCC2)cc1` the inhibition was 30.4%. In the case of `O=C(Cc1ccccc1)Nc1ccc(N2CCCCC2)cc1`, the inhibition is reported as 1.26%. With `COc1ccc(C)cc1NC(=O)CNCc1cccs1` the inhibition was 0.81%. Molecule `O=C(CNCc1cccs1)Nc1ccc(S(=O)(=O)N2CCCCC2)cc1` has an inhibition of 14.5%. `S=C(NCc1ccco1)Nc1ccc(Oc2ccccc2)cc1` was tested, and the inhibition was 1.09%. `CC(=O)c1ccc(NC(=O)CNCc2cccs2)cc1` showed an inhibition of 28.6%. Molecule `O=C(NCc1ccco1)c1ccc(Oc2ccccc2)cc1` has an inhibition of 1.55%. `COc1ccc(NC(=O)Cc2cccs2)c(OC)c1` showed an inhibition of 8.99%. For `CCCOC(=O)C(C)n1cnc2scc(-c3ccc(C)cc3)c2c1=O` (stereo not drawn), the inhibition was 8.26%. `N#CC(=C(O)CN1CCN(c2ccccc2F)CC1)c1nc(-c2ccccc2)cs1` showed an inhibition of 6.97%. `CCOC(=O)CSc1nc2ccc(N3CCOCC3)cc2c(=O)n1Cc1ccccc1` was tested, and the inhibition was 1.81%. Molecule `O=C1NCC(NC(=O)C(F)(F)F)c2cc3c(cc21)OCO3` (stereo not drawn) has an inhibition of -0.85%. Molecule `CCN1C(=O)[C@H]2[C@H]3CN=C(SCc4ccccc4)N3[C@@](C)(C(=O)OC)[C@H]2C1=O` has an inhibition of 13.1%. `Cc1ccc(C(=O)c2c(NC(=O)CSc3nnc(N)s3)sc3c2CCCC3)cc1` was tested, and the inhibition was -2.45%. `CCOC(=O)N1CCN(CC(=O)Nc2ccc(Oc3ccccc3)cc2)CC1` gave an inhibition of 5.48%. For `CCN(CC)C(=O)C(=O)Nc1ccc(Oc2ccccc2)cc1`, the inhibition was 2.61%. `Cc1ccc(-c2nc3cnccn3c2Nc2ccc3c(c2)OCCO3)o1` was tested, and the inhibition was 12.5%. `CN(C)c1ccc(-n2cccc2/C=N/n2cnnc2)cc1` was tested, and the inhibition was 9.83%. `O=C(O)c1cccc(-n2cccc2/C=C\[N+](=O)[O-])c1` showed an inhibition of 26.7%. `COc1ccc(-n2cccc2C=O)cc1` showed an inhibition of 4.9%. With `CCOc1ccc(-n2cccc2C=O)cc1` the inhibition was 4.88%. Molecule `CC(=O)NC(Cc1ccccc1C)C(=O)NC1CCN(c2nnnn2-c2ccccc2)CC1` (stereo not drawn) has an inhibition of 3.78%. With `C#CCO[C@@H]1C[C@H](n2ccc(NC(=O)c3ccccc3)nc2=O)O[C@@H]1CO` the inhibition was 7.23%. Work on `CSc1ncccc1C(=O)N1CCCC(N2CCN(c3ccccc3C)CC2)C1` (stereo not drawn) yielded an inhibition of 10.5%. `O=C(NC(c1ccccc1)c1ccccc1)C1CCCN(S(=O)(=O)c2cnc[nH]2)C1` (stereo not drawn) gave an inhibition of 1.47%. `C=CCc1ccc(OCCOCCN(C)C)c(OC)c1` was tested, and the inhibition was 11.5%. With `C=CCc1ccc(OCCOCCNCCOC)c(OC)c1` the inhibition was 8.29%. `COc1cccc(NC(=O)COc2ccc(C(=S)N3CCN(C)CC3)cc2OC)c1` showed an inhibition of 7.49%. `Cc1ccc(NC(=O)CSc2nn(-c3ccccc3)c(=S)s2)cc1S(=O)(=O)N(C)C` showed an inhibition of 2.35%. Work on `O=C(c1ccccc1F)N1CCN(C(=O)C2CC2)CC1` yielded an inhibition of 3.19%. Work on `CC1(C)O[C@@H]2[C@H](O1)[C@@H](COS(=O)(=O)O)O[C@H]2n1cnc2c(=O)[nH]cnc21` yielded an inhibition of 7.41%. In the case of `CC1(C)O[C@@H]2[C@H](O1)[C@@H](COS(=O)(=O)O)O[C@H]2n1ccc(=O)[nH]c1=O`, the inhibition is reported as 2.43%. In the case of `CC1CN(S(=O)(=O)N(C)C)CCN1S(=O)(=O)N(C)C` (stereo not drawn), the inhibition is reported as 5.65%. For `CCOC(=O)c1c(N)sc(-c2ccccc2)c1C`, the inhibition was 27.2%. Molecule `COC(=O)c1c(N)sc(Cc2ccccc2)c1C` has an inhibition of 7.62%. `CC(C)c1ccc(N2C(=O)CC(Sc3ncccn3)C2=O)cc1` (stereo not drawn) was tested, and the inhibition was 1.68%. Work on `CC1=C(C)CS(=O)N(S(=O)(=O)c2ccccc2)C1` (stereo not drawn) yielded an inhibition of 30.6%. With `O=S(=O)(c1ccccc1)N1CCN(S(=O)(=O)c2ccccc2)C1` the inhibition was 3.12%. Molecule `Cc1cccc(C(=O)NCC(c2ccc(F)cc2)N2CCOCC2)c1` (stereo not drawn) has an inhibition of 3.85%. `Cc1ccc(C)c(CSc2ncccc2C(=O)O)c1` showed an inhibition of 9.95%. For `NC(=O)c1ccc2c(c1)OCCO2`, the inhibition was -2.13%. Molecule `O=C(c1ccccc1)c1ccc2c(c1)OCCOCCOCCOCCO2` has an inhibition of -8.09%. `O=C(Nc1cccnc1)c1cccc(NC(=O)c2ccco2)c1` gave an inhibition of 11.1%. In the case of `O=C(Nc1cccc(S(=O)(=O)Nc2ccccc2F)c1)c1ccco1`, the inhibition is reported as 0.67%. In the case of `N#Cc1cc([N+](=O)[O-])ccc1NCCCn1ccnc1`, the inhibition is reported as -2.38%.
